Source: PubChem BioAssay (several laboratories)
Sampled rows, rich in hits. Any-hit rate of the full collection: about 4.5%.
PrPC surface inh – inhibitors of human cell surface prion protein PrPC; P04156; TR-FRET read-out; inhibition, % at 13.8 µM; 370,000 compounds, 0.43% hits; in the data active = inhibition above about 24%
PrP UTR inh – inhibition of PrP 5' UTR reporter expression. cell-based PrP 5' UTR mRNA reporter, plate reader. inhibition, % (test concentration not listed). 340,000 compounds, 0.35% hits. AID 488862; in the data active = inhibition above about 52%
BJeLR lethal – kills HRASV12-expressing BJeLR cells. inhibition, % (test concentration not listed). AID 1554. 300,000 compounds, 0.17% hits. BJeLR (HRASV12) viability, CellTiter-Glo ATP luminescence, 48 h; in the data active = inhibition above about 50%
FBA Mtb inh – Mtb fructose-bisphosphate aldolase inhibition; P9WQA3; purified M. tuberculosis FBA, fluorescence read-out; inhibition, % at 1 µM; 360,000 compounds, 2.3% hits; in the data active = inhibition above about 27%
Target sequence (P9WQA3 whole entry, looked up): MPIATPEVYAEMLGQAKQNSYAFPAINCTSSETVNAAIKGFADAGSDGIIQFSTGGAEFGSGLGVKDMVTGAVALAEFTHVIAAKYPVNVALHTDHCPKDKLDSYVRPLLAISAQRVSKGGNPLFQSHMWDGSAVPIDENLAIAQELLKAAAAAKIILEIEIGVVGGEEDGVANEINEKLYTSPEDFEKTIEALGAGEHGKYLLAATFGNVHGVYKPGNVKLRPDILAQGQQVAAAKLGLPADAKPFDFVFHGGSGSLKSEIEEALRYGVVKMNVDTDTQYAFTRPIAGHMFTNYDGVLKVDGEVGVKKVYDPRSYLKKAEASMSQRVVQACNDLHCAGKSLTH
PfHsp40 yeast – rescue of PfHsp40-mediated yeast toxicity | growth rescue, % at 12.5 µM | 340,000 compounds, 0.68% hits | S. cerevisiae expressing PfHsp40, growth rescue, ATP luminescence; in the data active = growth rescue above about 28%, passing the limit was not always enough;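 also: yeast W303a lacking pdr1 and pdr3 grown in galactose medium; growth measured after three days at 30 °C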
GDH-TPI inh – counter-screen for M. tuberculosis FBA inhibitors: GDH-TPI coupled enzymes. GDH-TPI coupled enzyme counterscreen, NADH absorbance. inhibition, % at 4.8 µM. 360,000 compounds, 1.2% hits; in the data active = inhibition above about 30%
Hits are given with their value; – = inactive; · = not tested or not shown; + = active, no number.

SMILES | PrPC surface inh | PrP UTR inh | BJeLR lethal | FBA Mtb inh | PfHsp40 yeast | GDH-TPI inh
CSc1nc(-c2ccc(Cl)cc2)nc(N)c1C#N | – | · | – | – | · | –
CN(C)CCOc1ccc2c(c1)C(=O)C(=Cc1ncc([N+](=O)[O-])n1C)C2 | – | · | · | – | · | 31.6
COC(=O)/C=C1/S/C(=N/NC(=O)c2ccccc2)NC1=O | – | – | – | – | – | –
O=S(=O)(Nc1cccc2c1CCCC2)c1ccc(Cl)cc1 | – | – | – | – | 41.9 | –
CC(Oc1ccc2c3c(c(=O)oc2c1)CCCC3)C(=O)NCCCn1ccnc1 (stereo unspecified) | – | – | – | – | – | –
Cc1cc(NC(=S)Nc2ccc(C)c(Cl)c2)n[nH]1 | – | – | – | – | 57 | –
O=Cc1coc2c(ccc3ccccc32)c1=O | · | · | – | · | · | ·
CCC(C)(C)NC(=O)C(c1ccc(OC)cc1)N(C(=O)CCC(=O)Nc1cc(C)on1)c1cccc(F)c1 (stereo unspecified) | – | – | – | 117 | – | –
O=c1c(-c2ccc3c(c2)OCCO3)coc2c(CN3CCOCC3)c(O)ccc12 | – | – | – | – | – | –
COc1cccc(N2CCN(CC(=O)NCc3ccccc3C)CC2)c1 | – | · | · | · | · | ·
COC(=O)c1ccccc1NC(=O)N1CCN(c2ccccc2F)CC1 | – | – | – | – | – | –
Cc1ccc(NC(=O)c2ccc(Cl)c(NC(=O)c3cccs3)c2)cc1 | – | – | – | – | 35 | –
Cc1ccc(S(=O)(=O)N2C=C(c3ccccc3)c3ccccc3-c3ccccc32)cc1 | – | · | · | · | · | ·
COc1ccc(Cn2cc(CN3[C@@H](CC(C)C)COc4ccc(Cl)cc4S3(=O)=O)nn2)cc1 | – | · | · | · | · | ·
CNC(=O)N(O)C1N(/N=C/c2ccccc2F)C(=S)SC1(C)C (stereo unspecified) | – | – | – | – | – | –
COc1cc(/C=N/NC(=S)NC2CC3CCC2C3)ccc1O (stereo unspecified) | – | – | – | – | – | 52
Cc1cc(=O)[nH]c(N/N=C/c2ccc(N(C)C)cc2)n1 | – | – | – | – | – | 35
COc1ccc2ncc(OC(C)=O)cc2c1 | – | – | – | – | – | –
O=c1c2cc3cc4c(cc3nc2ncn1Cc1cccnc1)OCO4 | – | · | · | · | · | ·
CC(C)(C)N(NC(=O)NCCCl)C(=O)c1ccccc1Cl | – | · | · | · | · | ·
Cc1ccc(CNC(=O)[C@]2(C)CCC[C@@]3(C)C4CC[C@@]5(C)C[C@]4(CCC32)CC5=O)cc1 (stereo partly specified) | – | – | · | – | 95.1 | –
O=C(NCC1COc2ccccc2O1)c1ccc(NC(=O)c2c(Cl)cccc2Cl)cc1 (stereo unspecified) | – | · | · | · | · | ·
COC(=O)/C=C1\S/C(=N/N=C/c2ccc(Cl)cc2)NC1=O | – | – | – | – | – | 35.2
C=CCN1[C@H](C)COc2cccc(F)c2S1(=O)=O | – | · | · | · | · | ·
OCCCc1nc2n(n1)C(c1ccccc1Cl)C=C(c1cccs1)N2 (stereo unspecified) | · | · | – | 55 | – | –
SMILES | PrPC surface inh | PrP UTR inh | BJeLR lethal | FBA Mtb inh | PfHsp40 yeast | GDH-TPI inh
CCOc1ccc(-n2c(SCC(=O)Nc3ccc4cn[nH]c4c3)nnc2-c2ccc(C(C)(C)C)cc2)cc1 | – | · | · | · | · | ·
COc1ccc(C2=CC(=O)C=CC2=O)cc1 | · | – | 99 | · | – | ·
CCC(CC)C(=O)Nc1ccc(-c2cn3cccnc3n2)cc1 | – | – | – | + | – | –
COC(=O)/C=C1\S/C(=N/N=C/c2ccco2)NC1=O | – | – | – | – | – | 32.7
O=C(N/N=C/c1sc(=O)n(-c2ccccc2)c1Cl)c1ccncc1 | – | – | – | – | – | 36
Oc1ccc(/C=N/NC(=S)N/N=C/c2ccc(O)cc2)cc1 | – | – | – | – | – | 75
